Measurements from PMC7862700, “An all-to-all approach to the identification of sequence-specific readers for epigenetic DNA modifications on cytosine”.

Tests used:
Experiment in all cases: DAPPL (digital affinity profiling via proximity ligation, sequencing); 10 mM Tris-HCl pH 7.5, 50 mM NaCl, 1 mM DTT, 4% glycerol, room temperature, 30 min; GST-TFs on glutathione beads, 16-mer random dsDNA library, 0.1% formaldehyde crosslink after washing; high values mean tight binding
Conditions in all cases: protein: recombinant; tags: N-terminal GST; dsDNA, one strand shown
[1] = biological target: T1, FLI1 (Homo sapiens, UniProt Q01543 1-452)
T1 sequence: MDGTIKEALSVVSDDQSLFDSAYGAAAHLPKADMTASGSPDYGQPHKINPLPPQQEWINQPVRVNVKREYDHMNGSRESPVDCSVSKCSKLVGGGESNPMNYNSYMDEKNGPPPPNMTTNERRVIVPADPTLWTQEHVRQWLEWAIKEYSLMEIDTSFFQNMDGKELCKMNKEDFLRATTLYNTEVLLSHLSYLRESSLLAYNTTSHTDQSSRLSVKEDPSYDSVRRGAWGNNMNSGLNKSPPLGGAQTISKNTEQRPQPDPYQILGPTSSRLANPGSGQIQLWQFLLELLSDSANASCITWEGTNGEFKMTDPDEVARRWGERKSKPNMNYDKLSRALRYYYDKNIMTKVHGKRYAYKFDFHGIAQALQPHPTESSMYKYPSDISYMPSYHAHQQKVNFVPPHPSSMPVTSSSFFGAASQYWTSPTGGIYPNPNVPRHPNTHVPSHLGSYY
Method in brief: (§1)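 After expression in yeast as GST fusions, human transcription factors were bound to glutathione beads, DNA-barcoded and mixed with a tag-only sample. The pools were incubated with 200 nmole of a 16-mer random double-stranded DNA library in Tris/NaCl/DTT/glycerol buffer (30 min, room temperature), washed and crosslinked with 0.1% formaldehyde. Proximity ligation with BsaI/T4 ligase ran for 1 h at 37 °C, before PCR amplification and sequencing on an Illumina NextSeq500. Binding signal is a hexamer's read frequency for a factor divided by its frequency for the tag-only sample.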

[2] = biological target: T2, ELK1 (Homo sapiens, UniProt P19419 1-428)
T2 sequence: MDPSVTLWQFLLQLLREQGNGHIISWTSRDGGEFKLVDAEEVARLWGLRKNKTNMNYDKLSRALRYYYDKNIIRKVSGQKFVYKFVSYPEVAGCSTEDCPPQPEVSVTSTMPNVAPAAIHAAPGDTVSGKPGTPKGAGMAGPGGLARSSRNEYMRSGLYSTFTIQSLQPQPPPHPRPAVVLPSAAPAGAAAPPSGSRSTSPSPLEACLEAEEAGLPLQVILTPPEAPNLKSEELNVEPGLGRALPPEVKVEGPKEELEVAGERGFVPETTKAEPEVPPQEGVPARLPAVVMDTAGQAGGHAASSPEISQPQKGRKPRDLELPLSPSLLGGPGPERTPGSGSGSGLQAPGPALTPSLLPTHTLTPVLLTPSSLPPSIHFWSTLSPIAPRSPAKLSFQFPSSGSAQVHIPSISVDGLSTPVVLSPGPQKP
Method in brief: as §1

[3] = biological target: T3, GABPA (Homo sapiens, UniProt Q06546 1-454)
T3 sequence: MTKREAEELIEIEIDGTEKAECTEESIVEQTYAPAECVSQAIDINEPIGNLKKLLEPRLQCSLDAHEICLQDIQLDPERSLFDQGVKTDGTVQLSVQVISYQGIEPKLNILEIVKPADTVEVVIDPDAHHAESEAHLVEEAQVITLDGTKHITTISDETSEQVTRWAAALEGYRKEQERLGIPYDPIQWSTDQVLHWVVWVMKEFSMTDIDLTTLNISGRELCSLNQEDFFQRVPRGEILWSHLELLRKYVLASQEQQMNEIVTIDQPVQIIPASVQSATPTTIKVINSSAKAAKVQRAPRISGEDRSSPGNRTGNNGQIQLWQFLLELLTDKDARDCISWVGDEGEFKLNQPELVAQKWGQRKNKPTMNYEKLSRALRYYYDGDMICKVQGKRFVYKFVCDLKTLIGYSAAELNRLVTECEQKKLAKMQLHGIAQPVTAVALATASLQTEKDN
Method in brief: as §1

[4] = biological target: T4, ERG (Homo sapiens, UniProt P11308 1-479)
T4 sequence: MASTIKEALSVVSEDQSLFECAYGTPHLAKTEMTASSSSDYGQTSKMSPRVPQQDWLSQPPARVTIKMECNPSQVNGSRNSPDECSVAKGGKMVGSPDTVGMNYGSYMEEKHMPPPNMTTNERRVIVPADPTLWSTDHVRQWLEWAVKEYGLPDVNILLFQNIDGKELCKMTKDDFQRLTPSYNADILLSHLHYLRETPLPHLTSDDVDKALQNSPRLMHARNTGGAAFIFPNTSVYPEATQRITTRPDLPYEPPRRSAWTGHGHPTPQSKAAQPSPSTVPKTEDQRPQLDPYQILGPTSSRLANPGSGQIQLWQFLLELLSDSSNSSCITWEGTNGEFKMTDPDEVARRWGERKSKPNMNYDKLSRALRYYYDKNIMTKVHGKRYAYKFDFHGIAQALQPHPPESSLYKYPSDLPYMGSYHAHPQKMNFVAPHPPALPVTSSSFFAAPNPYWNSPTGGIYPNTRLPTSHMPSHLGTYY
Method in brief: as §1

[5] = biological target: ELF1 (Homo sapiens, UniProt P32519 1-619)
Method in brief: as §1

[6] = biological target: T5, EHF (Homo sapiens, UniProt Q9NZC4 1-300)
T5 sequence: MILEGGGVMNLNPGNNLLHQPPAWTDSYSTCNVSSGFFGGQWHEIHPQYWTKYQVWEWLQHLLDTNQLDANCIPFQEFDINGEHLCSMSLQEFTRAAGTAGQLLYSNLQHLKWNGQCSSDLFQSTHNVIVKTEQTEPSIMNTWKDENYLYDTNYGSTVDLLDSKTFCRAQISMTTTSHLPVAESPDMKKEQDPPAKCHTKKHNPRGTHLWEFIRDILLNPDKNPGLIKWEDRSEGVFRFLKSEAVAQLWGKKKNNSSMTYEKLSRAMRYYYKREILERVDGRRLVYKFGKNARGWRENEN
Method in brief: as §1

[7] = biological target: SPI1 (Homo sapiens, UniProt P17947 1-270)
Method in brief: as §1

[8] = biological target: SPIB (Homo sapiens, UniProt Q01892 1-262)
Method in brief: as §1

[9] = biological target: T6, ELK3 (Homo sapiens, UniProt P41970 1-407)
T6 sequence: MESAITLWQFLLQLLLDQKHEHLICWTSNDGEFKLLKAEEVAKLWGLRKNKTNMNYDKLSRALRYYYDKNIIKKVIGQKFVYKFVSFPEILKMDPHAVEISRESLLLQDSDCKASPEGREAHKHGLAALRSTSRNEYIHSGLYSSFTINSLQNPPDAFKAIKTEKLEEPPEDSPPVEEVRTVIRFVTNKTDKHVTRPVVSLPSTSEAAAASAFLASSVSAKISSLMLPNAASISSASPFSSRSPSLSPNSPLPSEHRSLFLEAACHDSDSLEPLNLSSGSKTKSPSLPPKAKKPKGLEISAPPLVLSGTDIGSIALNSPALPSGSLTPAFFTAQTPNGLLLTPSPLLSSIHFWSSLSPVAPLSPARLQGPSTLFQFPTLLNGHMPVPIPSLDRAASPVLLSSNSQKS
Method in brief: as §1

ELF1, sequence (P32519 whole entry): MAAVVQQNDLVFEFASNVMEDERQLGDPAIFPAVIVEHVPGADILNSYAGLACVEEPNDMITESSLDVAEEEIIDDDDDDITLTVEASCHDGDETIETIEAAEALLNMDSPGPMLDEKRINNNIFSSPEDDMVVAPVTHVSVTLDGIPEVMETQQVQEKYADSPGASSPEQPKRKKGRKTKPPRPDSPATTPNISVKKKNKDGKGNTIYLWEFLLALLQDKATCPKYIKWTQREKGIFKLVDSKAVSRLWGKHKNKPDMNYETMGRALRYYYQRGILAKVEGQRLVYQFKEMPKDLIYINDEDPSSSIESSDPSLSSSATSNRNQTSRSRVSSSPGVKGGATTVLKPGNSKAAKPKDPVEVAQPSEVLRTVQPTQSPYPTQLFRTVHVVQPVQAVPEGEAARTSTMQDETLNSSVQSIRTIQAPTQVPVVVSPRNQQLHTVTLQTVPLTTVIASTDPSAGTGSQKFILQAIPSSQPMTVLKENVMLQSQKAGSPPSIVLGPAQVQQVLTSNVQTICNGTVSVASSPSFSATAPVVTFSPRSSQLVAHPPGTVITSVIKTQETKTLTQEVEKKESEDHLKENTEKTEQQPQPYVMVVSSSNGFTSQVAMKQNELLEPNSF
SPIB, sequence (Q01892 whole entry): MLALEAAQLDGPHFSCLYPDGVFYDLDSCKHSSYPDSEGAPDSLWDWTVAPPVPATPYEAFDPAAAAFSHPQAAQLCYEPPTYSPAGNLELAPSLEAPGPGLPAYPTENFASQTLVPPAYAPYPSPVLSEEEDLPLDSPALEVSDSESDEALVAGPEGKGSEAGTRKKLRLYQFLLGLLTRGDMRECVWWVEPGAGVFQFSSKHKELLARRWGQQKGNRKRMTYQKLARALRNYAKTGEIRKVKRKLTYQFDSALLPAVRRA

Sequence: ATACGT
- binding signal [1]: 1.12 fold enrichment (6-mer frequency, TF over GST control)
- binding signal [2]: 1.14 fold enrichment (6-mer frequency, TF over GST control)
- binding signal [3]: 1.11 fold enrichment (6-mer frequency, TF over GST control)
- binding signal [4]: 1.09 fold enrichment (6-mer frequency, TF over GST control)
- binding signal [5]: 1.11 fold enrichment (6-mer frequency, TF over GST control)
- binding signal [6]: 1.24 fold enrichment (6-mer frequency, TF over GST control)
- binding signal [7]: 1.06 fold enrichment (6-mer frequency, TF over GST control)
- binding signal [8]: 1.13 fold enrichment (6-mer frequency, TF over GST control)
- binding signal [9]: 1.12 fold enrichment (6-mer frequency, TF over GST control)

Sequence: GCTACC
- binding signal [1]: 1.18 fold enrichment (6-mer frequency, TF over GST control)
- binding signal [2]: 1.27 fold enrichment (6-mer frequency, TF over GST control)
- binding signal [3]: 1.25 fold enrichment (6-mer frequency, TF over GST control)
- binding signal [4]: 1.26 fold enrichment (6-mer frequency, TF over GST control)
- binding signal [5]: 1.29 fold enrichment (6-mer frequency, TF over GST control)
- binding signal [6]: 1.09 fold enrichment (6-mer frequency, TF over GST control)
- binding signal [7]: 1.11 fold enrichment (6-mer frequency, TF over GST control)
- binding signal [8]: 1.28 fold enrichment (6-mer frequency, TF over GST control)
- binding signal [9]: 1.39 fold enrichment (6-mer frequency, TF over GST control)

Sequence: CCCTCA
- binding signal [1]: 1.28 fold enrichment (6-mer frequency, TF over GST control)
- binding signal [2]: 1.11 fold enrichment (6-mer frequency, TF over GST control)
- binding signal [3]: 1.18 fold enrichment (6-mer frequency, TF over GST control)
- binding signal [4]: 1.16 fold enrichment (6-mer frequency, TF over GST control)
- binding signal [5]: 1.19 fold enrichment (6-mer frequency, TF over GST control)
- binding signal [6]: 1.1 fold enrichment (6-mer frequency, TF over GST control)
- binding signal [7]: 1.12 fold enrichment (6-mer frequency, TF over GST control)
- binding signal [8]: 1.25 fold enrichment (6-mer frequency, TF over GST control)
- binding signal [9]: 1.19 fold enrichment (6-mer frequency, TF over GST control)

Sequence: TGCCAC
- binding signal [1]: 1.21 fold enrichment (6-mer frequency, TF over GST control)
- binding signal [2]: 1.2 fold enrichment (6-mer frequency, TF over GST control)
- binding signal [3]: 1.14 fold enrichment (6-mer frequency, TF over GST control)
- binding signal [4]: 1.26 fold enrichment (6-mer frequency, TF over GST control)
- binding signal [5]: 1.18 fold enrichment (6-mer frequency, TF over GST control)
- binding signal [6]: 1.23 fold enrichment (6-mer frequency, TF over GST control)
- binding signal [7]: 1.21 fold enrichment (6-mer frequency, TF over GST control)
- binding signal [8]: 1.13 fold enrichment (6-mer frequency, TF over GST control)
- binding signal [9]: 1.23 fold enrichment (6-mer frequency, TF over GST control)

Sequence: ACCATA
- binding signal [1]: 1.2 fold enrichment (6-mer frequency, TF over GST control)
- binding signal [2]: 1.16 fold enrichment (6-mer frequency, TF over GST control)
- binding signal [3]: 1.12 fold enrichment (6-mer frequency, TF over GST control)
- binding signal [4]: 1.19 fold enrichment (6-mer frequency, TF over GST control)
- binding signal [5]: 1.16 fold enrichment (6-mer frequency, TF over GST control)
- binding signal [6]: 1.12 fold enrichment (6-mer frequency, TF over GST control)
- binding signal [7]: 1.13 fold enrichment (6-mer frequency, TF over GST control)
- binding signal [8]: 1.19 fold enrichment (6-mer frequency, TF over GST control)
- binding signal [9]: 1.22 fold enrichment (6-mer frequency, TF over GST control)

Sequence: TGTCTA
- binding signal [1]: 1.2 fold enrichment (6-mer frequency, TF over GST control)
- binding signal [2]: 1.15 fold enrichment (6-mer frequency, TF over GST control)
- binding signal [3]: 1.12 fold enrichment (6-mer frequency, TF over GST control)
- binding signal [4]: 1.17 fold enrichment (6-mer frequency, TF over GST control)
- binding signal [5]: 1.15 fold enrichment (6-mer frequency, TF over GST control)
- binding signal [6]: 1.12 fold enrichment (6-mer frequency, TF over GST control)
- binding signal [7]: 1.09 fold enrichment (6-mer frequency, TF over GST control)
- binding signal [8]: 1.02 fold enrichment (6-mer frequency, TF over GST control)
- binding signal [9]: 1.36 fold enrichment (6-mer frequency, TF over GST control)

Sequence: GTACCT
- binding signal [1]: 1.36 fold enrichment (6-mer frequency, TF over GST control)
- binding signal [2]: 1.16 fold enrichment (6-mer frequency, TF over GST control)
- binding signal [3]: 1.26 fold enrichment (6-mer frequency, TF over GST control)
- binding signal [4]: 1.16 fold enrichment (6-mer frequency, TF over GST control)
- binding signal [5]: 1.22 fold enrichment (6-mer frequency, TF over GST control)
- binding signal [6]: 1.29 fold enrichment (6-mer frequency, TF over GST control)
- binding signal [7]: 1.12 fold enrichment (6-mer frequency, TF over GST control)
- binding signal [8]: 1.18 fold enrichment (6-mer frequency, TF over GST control)
- binding signal [9]: 1.1 fold enrichment (6-mer frequency, TF over GST control)
